Among all 1,400 compounds or so, about 30 (2%) were called active. About 15% were inconclusive and are not listed. Calls follow the shape of the dose curve; as a rule, active = well fitted inhibition curve with a large enough effect; inconclusive = small, poorly fitted or top-dose-only effect; inactive = flat fitted curve, though single readings scatter. Only a selection was taken, and actives are over-represented in it overall.
% is scaled to controls: 0 for no effect and ±100 for the full control effect; potency is read from the fitted curve at half-maximal effect.

The assay is described as follows: Firefly Luciferase Counterscreen for Inhibitors of ATXN expression. The note with it: luminescence; series mostly up to 57.5 µM; activity change, negative = inhibition: at the top concentration. An excerpt: University of Utah School of Medicine, Salt Lake City, Utah
Spinocerebellar ataxia type 2 (SCA2) is a multisystem neurodegenerative disease caused by a dominantly acting mutation leading to expansion of a polyQ domain in the ataxin-2 protein (ATXN2). SCA2 patients develop progressive ataxia and later lose function in other neuronal systems. Prominent parkinsonian signs develop in some patients. Like many neurodegenerative disorders, no symptomatic or disease-modifying treatments are known.
The primary objective of the proposed research is to identify compounds inhibiting ATXN2 expression and to test them for efficacy in SCA2 mouse models. We have developed a cell-based assay paired with an in vivo mouse model using identical luciferase expression constructs. This approach takes advantage of an ATXN2-luciferase transgene, with the luciferase gene flanked by the upstream and downstream portions of the ATXN2 gene. Here we describe a 5-7 dose quantitative high thoroughput screen (qHTS) for compounds lowering ATXN2 expression. We screened the NIH Molecular Libraries Small Molecule Repository (MLSMR) and NCGC's mechanistically annotated (MIPE) and drug repurposing (NPC) collections of compounds for lowering expression of an ATXN2-luciferase reporter in HEK-293 cells. The assay is a multiplexed cell viability assay to ensure target reduction in the absence of cytotoxicity. Secondary qHTS assays included a CMV-luciferase reporter expressed in HEK-293 cells as well as a biochemical assay using recombinant luciferase to detect inhibitors of the reporter enzyme. Compounds that inhibit ATXN2 expression but is not cytotoxic were selected for confirmatory and secondary screens.
PROTOCOL TABLE (as described by Inglese J, Shamu CE and Guy RK. 2007)
SEQUENCE No. (e.g., 1, 2, 3, etc.); […] (e.g., Cells, Incubation, Reagent, etc.); VALUE; DESCRIPTION.
2; Compounds; 23 nL; Kalypsis pintool (Wako USA) equipped with a 1536-well pin head.
3; Enzyme; 1 uL; recombinant firefly luciferase (prepared in 50 mM Tris HCl pH7.5, 10 mM MgCl2, 0.05% BSA, 0.01% Tween20) at final concentration of 10 nM. Wells containing buffer only were used as control (set as 100% inhibition when normalizing data).
4; Incubation; 10 min; room temperature.
5; Detection; Luminescence; Viewlux plate reader (PerkinElmer).
NOTES (numbers refer to Sequence numbers above)
1. Luciferase substrate is added to 1536 well, Greiner white assay plate. Evaporation was prevented by covering assay plates with metal lids containing holes to allow gas diffusion.
2. Compounds were added in a dose response manner with the final concentrations of 57, 11.4, 2.28, 0.46, 0.091, 0.018, 0.0037 uM. Vehicle-only plates, with DMSO being pin-transferred to columns 5-48, were inserted uniformly at the beginning and the end of each library to monitor and record any shifts in assay performance.
3. Recombinant firefly luciferase (10 nM final concentration) is added to the assay plate.
5. End-point luminescence is then measured on the Viewlux (PerkinElmer) imager equipped with a clear emission filter using a 2 sec exposure.
Inglese J, Shamu CE and Guy RK, Reporting data from high throughput screening of small molecule libraries, Nature Chemical Biology, 2007, 3(8): 438-441. doi.org/10.1038/nchembio0807-438.
(In general: A counterscreen serves to expose hits that act by an unwanted route or on another target.)
As for `Cc1cc2sc3ccc(C#CC4(O)CCCCC4)cc3c(=O)c2cc1C`, the Potency was 0.251 µM (active).
Turning to `CCc1nc2ccc(C(=O)Nc3cccc(NS(C)(=O)=O)c3)cn2c1N(C)CCCc1ccccc1`, the “activity change, negative = inhibition” value is -2.96% (inactive).
On the same count and under the same terms, with `NS(=O)(=O)c1ccc(CCNc2ncnc3c2c(-c2ccccc2)cn3-c2ccc(F)cc2)cc1` the figure was -1.88% (inactive).
Consider `Cc1nc2c(OCc3ccc(C#N)cc3)cccn2c1N(C)Cc1cccs1`, for which the “activity change, negative = inhibition” value was 0.28% (inactive).
In the case of `COc1ccc(-c2cnc3c(NC=O)cc(-c4ccccc4OC)cn23)cc1OC`, the “activity change, negative = inhibition” value is -3.03% (inactive).
As to `COCCCNCCCOc1ccc(Cl)cc1C(C)(C)C`, the “activity change, negative = inhibition” value is 1.71% (inactive).
For `Cc1cc2oc3ccc(NCCC4CCCN4C)cc3c(=O)c2cc1C` (stereo not given), the Potency was 6.31 µM (active).
As to `O=C(NC(Nc1ncc(S(=O)(=O)c2ccc([N+](=O)[O-])cc2)s1)(C(F)(F)F)C(F)(F)F)c1ccc(Cl)cc1`, the “activity change, negative = inhibition” value was -10.1% (inactive).
Consider `O=C(CCc1ccccc1)NC(c1cccs1)c1cc(Cl)c2cccnc2c1O` (stereo not given), for which the “activity change, negative = inhibition” value was -2.15% (inactive).
Take `COc1cc2nc(N(C)C)nc(N)c2cc1OC`: the “activity change, negative = inhibition” value was -5.16% (inactive).
The same measure, in the same setting: with `CC(=O)Nc1cccc(-c2ccnc3c2CC(C)(C(=O)Nc2ccc(Cl)cc2)O3)c1` (stereo not given) the figure was -2.94% (inactive); with `COc1cc(/C=N\NC(=O)CC#N)ccc1OC/C=C/c1ccccc1`, -3.57% (inactive); with `CC1(C(=O)Nc2cnc3ccccc3c2)CCN1C(=O)c1ccccc1CCc1ccccc1` (stereo not given), -1.11% (inactive).
For `CC(=NNc1nc2ccccc2o1)c1ncccn1`, the Potency is 14.1 µM (active).
As for `CC(NC1=CC(=O)c2cccnc2C1=O)C(O)c1ccccc1` (stereo not given), the “activity change, negative = inhibition” value is -12.2% (inactive).
As to `C[C@@H]1CN([C@H](C)CO)S(=O)(=O)c2ccc(-c3ccc(C#N)cc3)cc2O[C@H]1CN(C)C(=O)Nc1cc(F)ccc1F`, the “activity change, negative = inhibition” value was 4.48% (inactive).
Take `COc1ccc(/C=C2\SC(=S)N(CCCC(=O)Nc3ccccn3)C2=O)cc1OC`: the “activity change, negative = inhibition” value was -8.48% (inactive).
Regarding `NC(c1csc(NC(=O)c2cccc(OC(F)(F)F)c2)n1)c1ccccc1Cl` (stereo not given), the “activity change, negative = inhibition” value is -0.688% (inactive).
As to `O=C(c1c(F)cccc1F)N1CCCC(c2nc(-c3ccc(Cl)cc3)no2)C1` (stereo not given), the “activity change, negative = inhibition” value was -10.2% (inactive).
Still for that read-out and setting: with `O=C(Nc1nc2cc(Cl)ccc2s1)C1CCCN(S(=O)(=O)c2cccc3cccnc23)C1` (stereo not given) the figure was -4.41% (inactive); with `Cc1cccc(C(=O)N/N=C2\CS(=O)(=O)N(C)c3ccsc32)c1`, -9.38% (inactive).
For the molecule `COC1CC(C)C(OC)c2cc(O)cc(c2O)NC(=O)C(C)=CC=CC(C)C(OC(N)=O)C(C)=CC(C)C1OC` (stereo not given), the “activity change, negative = inhibition” value is -11.5% (inactive).
Turning to `COc1ccc(CC(N)c2csc(NC(=O)c3cccc(OC(F)(F)F)c3)n2)cc1` (stereo not given), the “activity change, negative = inhibition” value is -2.7% (inactive).
With `O=C(/C=C/c1ccco1)Oc1cc(Br)cc(/C=N/NC(=O)c2ccccc2O)c1`, the Potency is 12.6 µM (active).
`O=C(Nc1nc(-c2ccccc2)cs1)c1ccccc1NS(=O)(=O)c1ccc(F)cc1`: the Potency is 28.2 µM (active).
For the molecule `CCCC(NCC(O)COc1ccc(-c2ccccc2)cc1)c1ccccc1` (stereo not given), the “activity change, negative = inhibition” value is -3.86% (inactive).
Regarding `CCCC[C@@H](CNC)NC[C@H](NCCCCC1CCCCC1)C(C)C`, the “activity change, negative = inhibition” value was 1.22% (inactive).
`O=C(CCCN1C(=O)/C(=C/c2ccccc2Cl)SC1=S)NNC(=O)c1ccc(Cl)cc1Cl`: the “activity change, negative = inhibition” value was 4.34% (inactive).
For the molecule `NC(=O)c1cccc(-c2ccnc3c2CC(C(=O)Nc2cccc(Oc4ccccc4)c2)O3)c1` (stereo not given), the “activity change, negative = inhibition” value was -7.75% (inactive).
Consider `COc1ccc(Cc2[nH]n3c(=O)cc(C(C)C)nc3c2-c2ccccc2)cc1`, for which the “activity change, negative = inhibition” value was -12.5% (inactive).
Take `Cc1ccc(S(=O)(=O)N(C)C)cc1NC(=O)c1cncc(Br)c1`: the “activity change, negative = inhibition” value is 3.55% (inactive).
Turning to `Cc1nc2ccccc2n1/N=C/c1ccc([N+](=O)[O-])o1`, the “activity change, negative = inhibition” value is -2.11% (inactive).
The same measure, in the same setting: with `Cc1ccc2ccc(C(Nc3ccccn3)c3ccccc3)c(O)c2n1` (stereo not given) the figure was -7.07% (inactive).
As for `CC1(C)C(C=C(Cl)Cl)C1C(=O)Nc1ccc([N+](=O)[O-])cc1` (stereo not given), the “activity change, negative = inhibition” value was -1% (inactive).
Still for that read-out and setting: as for `O=C(Nc1nonc1-c1ccc(Cl)cc1)c1ccccc1`, the figure is 1.38% (inactive).
As to `Cc1sc2ncnc(NCC(O)c3ccc([N+](=O)[O-])cc3)c2c1C` (stereo not given), the “activity change, negative = inhibition” value is -0.514% (inactive).
On to `O=C(CNC(=O)c1ccc(F)cc1)N/N=C/c1cc(Br)ccc1OC(=O)/C=C/c1ccco1`, for which the “activity change, negative = inhibition” value was -1.3% (inactive).
With `Cc1nnc(SCC(N)=O)n1CC1CCCO1` (stereo not given), the “activity change, negative = inhibition” value was 0.593% (inactive).
On the same count and under the same terms, with `Cc1cc(C)nc(N/N=C2/CCCC/C2=C\c2ccccc2)n1` the figure was -3.98% (inactive).
With `CCOC(=O)CSc1cccc2cccnc12`, the “activity change, negative = inhibition” value is -10.6% (inactive).
`CC(=O)NC(=C(Cl)Cl)S(=O)(=O)c1ccccc1`: the “activity change, negative = inhibition” value is 1.35% (inactive).
Turning to `CC(OC(=O)c1cc(Br)ccc1O)C(=O)Nc1ccc(S(=O)(=O)N2CCCC2)cc1` (stereo not given), the “activity change, negative = inhibition” value was -2.03% (inactive).
For the molecule `Cc1ccccc1C(=O)N/N=C/c1ccc([N+](=O)[O-])s1`, the Potency was 3.55 µM (active).
`COC(=O)c1sc(NC(=O)c2ccc(OC)cc2OC)nc1C`: the Potency is 0.1 µM (active).
Turning to `CN(C)CCCN(C(=O)c1ccco1)c1nc2ccc(Br)cc2s1`, the “activity change, negative = inhibition” value is -9.87% (inactive).
Turning to `CCn1c(C)cc(C(=O)COC(=O)c2ccccc2[N+](=O)[O-])c1C`, the Potency is 0.0178 µM (active).
With `C/C(=C\C(=O)c1ccc(Br)cc1)NNC(=O)c1ccc(O)cc1`, the “activity change, negative = inhibition” value is 2.14% (inactive).
Take `Cc1cc([N+](=O)[O-])nn1Cc1ccc(C(=O)N/N=C/c2ccc(O)cc2O)cc1`: the “activity change, negative = inhibition” value was 6.39% (inactive).
Take `CCOC(=O)N1CCC(c2cc(=O)n3[nH]c(C)c(-c4ccc(F)cc4)c3n2)CC1`: the “activity change, negative = inhibition” value was -8.39% (inactive).
Regarding `CC(=O)Nc1ccc(N(CC(O)Cn2c3ccccc3c3ccccc32)S(=O)(=O)c2ccc(C)cc2)cc1` (stereo not given), the “activity change, negative = inhibition” value was 1.22% (inactive).

Source of the values: PubChem BioAssay AID1745846 (National Center for Advancing Translational Sciences (NCATS), 2022).
